# Laboratory results: PubChem BioAssay (NCATS)
# Values without a mark were called inactive. Records with an inconclusive call do not appear. Where a call stands in place of a potency, no number is given. Calls of active or inactive are those of the source. Calls come from the whole dose curve; as a rule, active = well fitted curve in the direction sought with a large enough effect; inconclusive = small, poorly fitted or top-dose-only effect, or another doubt; inactive = no such curve, though single readings can be large; an effect the other way counts as inactive or inconclusive. Where a SMILES comes first, the peptide text is derived from it.
# What was measured:
# [1] = target: Glutathione peroxidase 1 (Homo sapiens) (UniProt P07203); assay: Primary qHTS Assay for Inhibitors of Recombinant Selenoprotein Glutathione Peroxidase 1 (GPX1) (AID 1845191); note: nearly all actives have a fitted effect of over 65% in size
# Outline: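 GPX1 10 nM, GR 100 nM, GSH 1 mM, NADPH 0.5 mM, CHP 0.5 mM (final). 30-min cpd preincubation, RT. Ex340/Em450 read t=0, t=15 min.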
# [2] = target: Phospholipid hydroperoxide glutathione peroxidase GPX4 (Homo sapiens) (UniProt P36969); assay: Primary qHTS Assay for Inhibitors of Recombinant Selenoprotein Glutathione Peroxidase 4 (GPX4) (AID 1845192); note: nearly all actives have a fitted effect of over 65% in size; for activity change, negative = inhibition: series mostly up to about 50 µM
# Outline: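 qHTS, GR-coupled: GPX4 200 nM + cpd 30 min RT → GSH 1 mM, NADPH 0.5 mM, GR 100 nM → CHP 0.5 mM start; fluor 340/450 at t0 and t15 min; no-enzyme wells as control.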
# [3] = target: Luciferin 4-monooxygenase (Photinus pyralis) (UniProt P08659); assay: Primary firefly luciferase (FLuc) qHTS assay for identification of artifact compounds. (AID 1845220); note: nearly all actives have a fitted effect of over 60% in size; for activity change, negative = inhibition: series mostly up to about 54 µM
# Outline: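 qHTS, 15 min compound preincubation with substrate (10 uM luciferin, 10 uM ATP) at RT, then 10 nM FLuc; 5 min; luminescence; % inhibition vs no-enzyme/DMSO controls, 4-parameter Hill fit.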
# [4] = Primary fluorescence-based thiol-reactive (MSTI) qHTS assay for identification of artifact compounds. (AID 1845221); note: nearly all actives have a fitted effect of over 65% in size; note: potency is the fitted concentration of half-maximal effect;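 for activity change, negative = thiol reactive: series mostly up to about 54 µM; thiol-reactive compounds lower the probe fluorescence signal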
# Outline: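 Curve-fitted percent inhibition (4-parameter Hill) derived from fluorescence, Ex 525/Em 598 nm, scaled with Acetyl-MSTI and MSTI; 1 h incubation at room temperature.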
# [5] = test system: Nanoluciferase (engineered Oplophorus gracilirostris luciferase); assay: Primary Nanoluciferase (NLuc) qHTS assay for identification of artifact compounds. (AID 1845222); note: series mostly up to about 54 µM
# Outline: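 Luminescence read-out of secreted NLuc in S16 cell conditioned medium (1:55); compounds tested with 15 min RT preincubation, then Nano-Glo substrate 1:100, 5 min. % inhibition vs no-enzyme and DMSO controls, 4-parameter Hill fit.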
# [6] = Primary redox qHTS assay for identification of artifact compounds. (AID 1845223)
# Outline: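 Redox-cycling detection via DTT (250 uM final) oxidation coupled to Amplex Red (25 uM)/HRP (250 mU/mL) in HBSS. 15 min preincubation plus 30 min after DTT, room temperature. Ex/Em 525/598 nm; 4-parameter Hill fit against DMSO and 10 uM DA3003.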
# Phospholipid hydroperoxide glutathione peroxidase GPX4 (Homo sapiens), sequence (P36969 whole entry, looked up): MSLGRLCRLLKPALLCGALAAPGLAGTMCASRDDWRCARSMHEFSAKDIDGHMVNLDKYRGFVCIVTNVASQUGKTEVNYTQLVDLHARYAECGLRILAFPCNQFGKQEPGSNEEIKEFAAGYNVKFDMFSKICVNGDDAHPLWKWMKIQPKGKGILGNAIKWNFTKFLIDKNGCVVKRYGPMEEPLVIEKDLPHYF
# Glutathione peroxidase 1 (Homo sapiens), sequence (P07203 whole entry, looked up): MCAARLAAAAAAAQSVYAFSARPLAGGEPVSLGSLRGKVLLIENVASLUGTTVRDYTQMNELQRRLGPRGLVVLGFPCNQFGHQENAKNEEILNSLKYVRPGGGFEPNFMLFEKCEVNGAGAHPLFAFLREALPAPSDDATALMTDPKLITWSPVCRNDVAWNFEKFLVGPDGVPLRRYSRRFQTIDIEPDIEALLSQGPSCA
SMILES,Potency [1],Potency [2],Potency [3],Potency [4],Potency [5],Potency [6],outcome [3],"activity change, negative = thiol reactive [4]","activity, negative = inhibition [5]",redox activity (% of DA3003) [6],"activity change, negative = inhibition [3]"
CC1(C)CC[C@]2(C(=O)O)CC[C@]3(C)C(=CCC4[C@@]5(C)C[C@@H](O)[C@H](O)[C@@](C)(CO)C5[C@H](O)C[C@]43C)[C@@H]2C1 (some centres undefined),inactive,inactive,inactive,inactive,inactive,inactive,–,–,–,–,–
CC(=O)OCC1OC(O[C@H]2CC[C@]34C[C@]35CC(O)[C@]3(C)[C@@H]([C@H](C)CC/C=C(\C)C(=O)O)C(O)C[C@@]3(C)C5CC[C@H]4C2(C)C)C(O)C(O)C1OC1OCC(O)C(O)C1O (some centres undefined),inactive,inactive,–,–,–,–,inactive [at 11.6 µM],154% [at 11.5 µM],-3.42% [at 11.6 µM],-5.4% [at 11.5 µM],–
O=C1NC(=O)/C(=C/c2cccc(C(F)(F)F)c2)S1,inactive,inactive,inactive,1.06 µM (active),inactive,inactive,–,–,–,–,–
CSCC[C@H](NC(=O)[C@H](CO)NC(=O)[C@H](CCC(=O)O)NC(C)=O)C(=O)N[C@H](C=O)CC(=O)O (Ac-ESMD-aldehyde),inactive,inactive,–,–,–,–,–,10.4% [at 11.5 µM],3.03% [at 11.6 µM],-1.61% [at 11.5 µM],-5.86% [at 11.6 µM]
O=C(O)CCc1cccc(O)c1O[C@@H]1O[C@H](CO)[C@@H](O)[C@H](O)[C@H]1O,inactive,inactive,inactive,14.7 µM (active),inactive,inactive,–,–,–,–,–
CC(C)=CCC[C@](C)(O[C@@H]1O[C@H](CO[C@@H]2O[C@@H](CO)[C@H](O)[C@H]2O[C@@H]2OC[C@@H](O)[C@H](O)[C@H]2O)[C@@H](O)[C@H](O)[C@H]1O)[C@H]1CC[C@]2(C)[C@@H]1[C@H](O)CC1[C@@]3(C)CC[C@H](O[C@@H]4O[C@H](CO)[C@@H](O)[C@H](O)[C@H]4O[C@@H]4O[C@H](CO)[C@@H](O)[C@H](O)[C@H]4O)C(C)(C)C3CC[C@]12C (some centres undefined),inactive,inactive,–,–,–,–,–,132% [at 11.5 µM],0% [at 11.6 µM],-2.65% [at 11.5 µM],0.984% [at 11.6 µM]
NC(=O)c1ccc(F)c2c1C[C@@H](N(C1CCC1)C1CCC1)CO2,inactive,inactive,inactive,inactive,inactive,inactive,–,–,–,–,–
CC1(C)CCC2(C(=O)O)C(O)CC3(C)C(=CCC4C5(C)CCC(OC6OC(CO)C(O)C(O)C6OC6OC(CO)C(O)C(O)C6OC6OCC(O)(CO)C6O)C(C)(C)C5CCC43C)C2C1 (centres undefined),inactive,inactive,–,–,–,–,inactive [at 11.6 µM],154% [at 11.5 µM],1.68% [at 11.6 µM],17% [at 11.5 µM],–
COc1c(C)c(OCC=C(C)C)cc2c1COC2=O,inactive,inactive,inactive,inactive,inactive,inactive,–,–,–,–,–
CC1(C)CC[C@]2(C(=O)O[C@@H]3O[C@H](CO)[C@@H](O)[C@H](O)[C@H]3O)CC[C@]3(C)C(=CCC4[C@@]5(C)C[C@@H](O)[C@H](O)[C@@](C)(CO)C5[C@H](O)C[C@]43C)C2[C@@H]1O (some centres undefined),inactive,inactive,inactive,3.16 µM (active),inactive,inactive,–,–,–,–,–
O=C(OCC1OC(Oc2ccc(O)cc2COC(=O)C2(O)C(O)CCC(=O)C2OC(=O)C2C=CCC2)C(OC(=O)C2C=CCC2)C(O)C1O)C1C=CCC1 (centres undefined),inactive,inactive,inactive,inactive,inactive,inactive,–,–,–,–,–
COC(=O)C1=CO[C@@H](O[C@@H]2O[C@H](CO)[C@@H](O)[C@H](O)[C@H]2O)[C@@H]2[C@@H](CO)[C@@H](O)C(O)[C@H]12 (some centres undefined),inactive,inactive,inactive,inactive,inactive,inactive,–,–,–,–,–
O=C(/C=C/c1ccc(O)cc1)OCC1OC(O)C(OC2OC(CO)C(O)C(O)C2O)C(O)C1O (centres undefined),inactive,inactive,inactive,inactive,inactive,inactive,–,–,–,–,–
CC(=O)OC1C(CO)OC(O[C@H]2[C@H](OC(=O)[C@]34CCC(C)(C)C[C@H]3C3=CCC5[C@@]6(C)CC[C@H](O[C@@H]7O[C@H](C(=O)O)[C@@H](O)[C@H](O[C@@H]8OC[C@@H](O)[C@H](O)[C@H]8O)[C@H]7O[C@@H]7O[C@H](CO)[C@H](O)[C@H](O)[C@H]7O)[C@@](C)(C=O)C6CC[C@@]5(C)[C@]3(C)C[C@H]4O)O[C@H](C)[C@H](OC3OC(C)C(OC4OCC(O)C(O)C4O)C(O)C3O)[C@@H]2O)C(O)C1O (some centres undefined),inactive,inactive,–,–,–,–,–,290% [at 11.5 µM],1.69% [at 11.6 µM],3.62% [at 11.5 µM],2.42% [at 11.6 µM]
CC1(C)CC[C@]2(C(=O)O)CC[C@]3(C)C(=CCC4[C@@]5(C)CC[C@H](O[C@H]6O[C@H](C(=O)O)[C@@H](O)[C@H](O[C@@H]7O[C@H](CO)[C@H](O)[C@H](O)[C@H]7O)[C@H]6O)C(C)(C)C5CC[C@]43C)[C@@H]2C1 (some centres undefined),inactive,inactive,–,–,–,–,–,239% [at 11.5 µM],2.24% [at 11.6 µM],8.43% [at 11.5 µM],1.03% [at 11.6 µM]
CC(=O)/C=C/C1(O)C(C)CC(O[C@@H]2O[C@H](CO)[C@@H](O)[C@H](O)[C@H]2O)CC1(C)C (some centres undefined),inactive,inactive,inactive,9.22 µM (active),inactive,inactive,–,–,–,–,–
COc1cc(C(C)=O)ccc1O[C@@H]1O[C@H](CO[C@@H]2OC[C@@H](O)[C@H](O)[C@H]2O)[C@@H](O)[C@H](O)[C@H]1O,inactive,inactive,inactive,inactive,inactive,inactive,–,–,–,–,–
CC1CCCCCCCc2cc(O)cc(O)c2C(=O)O1 (centres undefined),inactive,inactive,inactive,26.7 µM (active),inactive,inactive,–,–,–,–,–
Cc1ccc([C@@H]2CC=C(C(=O)O)[C@H](c3ccc(C(C)(C)C)cc3)N2S(=O)(=O)c2ccc(C)cc2)cc1,inactive,inactive,inactive,inactive,inactive,inactive,–,–,–,–,–
C/C(=C\CO)CC/C=C(\C)C(=O)O[C@@H]1O[C@H](CO)[C@@H](O)[C@H](O)[C@H]1O,inactive,inactive,inactive,inactive,inactive,inactive,–,–,–,–,–

SMILES,Potency [1],Potency [2],Potency [3],Potency [4],Potency [5],Potency [6],outcome [3],"activity change, negative = thiol reactive [4]","activity, negative = inhibition [5]",redox activity (% of DA3003) [6],"activity change, negative = inhibition [3]"
COC(=O)C[C@@H]1C(C(=O)O)=CO[C@@H](O[C@@H]2O[C@H](CO)[C@@H](O)[C@H](O)[C@H]2O)/C1=C\COC(=O)/C=C/c1ccc(O)c(OC)c1,inactive,inactive,inactive,inactive,inactive,inactive,–,–,–,–,–
O=C(O)CC1(O)C(=O)Nc2ccccc21 (centres undefined),inactive,inactive,inactive,25.1 µM (active),inactive,inactive,–,–,–,–,–
C[C@@H]1C(=O)O[C@H](C)[C@H]1C[C@@H](O)[C@](C)(O)[C@H]1CC[C@@]2(O)C3=CC(=O)[C@@H]4C[C@@H](O)[C@@H](O)C[C@]4(C)C3CC[C@]12C (some centres undefined),inactive,inactive,inactive,inactive,inactive,inactive,–,–,–,–,–
C=C1C(=O)OC2CC(COC(=O)C(C)C)=C(C(C)CCCOC(C)=O)[C@@H](OC(C)=O)C12 (some centres undefined),inactive,inactive,inactive,inactive,inactive,inactive,–,–,–,–,–
CC1(C)CC[C@]2(C(=O)O[C@@H]3O[C@H](CO)[C@@H](O)[C@H](O)[C@H]3O)CC[C@]3(C)C(=CCC4[C@@]5(C)CC[C@H](O[C@@H]6O[C@H](C(=O)O)[C@@H](O[C@@H]7O[C@H](CO)[C@@H](O)[C@H](O)[C@H]7O)[C@H](O)[C@H]6O[C@@H]6O[C@H](CO)[C@@H](O)[C@H](O)[C@H]6O)C(C)(C)C5CC[C@]43C)C2C1 (some centres undefined),inactive,inactive,–,–,–,–,inactive [at 11.6 µM],240% [at 11.5 µM],0% [at 11.6 µM],12.6% [at 11.5 µM],–
Nc1ncnc2c1ncn2[C@H]1O[C@@H](C(=O)N2CCN(CC(=O)Nc3cccc4c3CNC4=O)CC2)[C@H](O)[C@@H]1O,inactive,inactive,inactive,inactive,inactive,inactive,–,–,–,–,–
COC(=O)C1(C)CCCC2(C)c3ccc(C(C)C)cc3C(O)C(O)C12 (centres undefined),inactive,inactive,inactive,inactive,inactive,inactive,–,–,–,–,–
O=C(N[C@@H]1CC[C@@H](c2cccc(F)c2F)CN(CC(F)(F)F)C1=O)N1CCC(n2c(=O)[nH]c3ncccc32)CC1,inactive,inactive,inactive,inactive,inactive,inactive,–,–,–,–,–
CC1=C2CC(=O)C(C)CC/C=C(\C)CC2(O)OC1=O (centres undefined),inactive,inactive,inactive,inactive,inactive,inactive,–,–,–,–,–
CC(=O)O[C@@H]1[C@H](OC(C)=O)C[C@@]2(C)C(CC[C@@H](C)[C@]23Cc2c(O)cc4c(c2O3)CN([C@@H](CCC(=O)O)C(=O)O)C4=O)C1(C)C (some centres undefined),inactive,inactive,inactive,inactive,inactive,inactive,–,–,–,–,–
C=C1CC[C@@H]2C(C)(C)CCC[C@@]2(C)[C@@H]1CC/C(=C/C(=O)OC)COC(C)=O,inactive,inactive,inactive,inactive,inactive,inactive,–,–,–,–,–
COC(=O)C1=CO[C@@H](O[C@@H]2O[C@H](CO)[C@@H](O)[C@H](O)[C@H]2O)[C@@H]2[C@@H](C)[C@@H](O)C(O)[C@H]12 (some centres undefined),inactive,inactive,inactive,inactive,inactive,inactive,–,–,–,–,–
COc1cc(O)cc2c1C(=O)OC(C)C2 (centres undefined),inactive,inactive,inactive,inactive,inactive,inactive,–,–,–,–,–
COC(=O)C1=CO[C@@H](O[C@@H]2O[C@H](CO)[C@@H](O)[C@H](O)[C@H]2O)[C@@H]2C(C)CC(=O)[C@]12O (some centres undefined),inactive,inactive,inactive,inactive,inactive,inactive,–,–,–,–,–
Cc1occc(=O)c1O[C@@H]1O[C@H](CO)[C@@H](O)[C@H](O)[C@H]1O,inactive,inactive,inactive,inactive,inactive,inactive,–,–,–,–,–
C[C@@H]1O[C@@H](O[C@H]2[C@H](O[C@H]3[C@H](O[C@H]4CC[C@@]5(C)C(CC[C@]6(C)C5CC=C5[C@@H]7CC(C)(C)C[C@@H](O)[C@]7(C)CC[C@]56C)[C@@]4(C)CO)O[C@H](C(=O)O)[C@@H](O)[C@@H]3O)O[C@H](CO)[C@H](O)[C@@H]2O)[C@H](O)[C@H](O)[C@H]1O (some centres undefined),inactive,inactive,–,–,–,–,–,67.3% [at 11.5 µM],4.57% [at 11.6 µM],10.7% [at 11.5 µM],0.671% [at 11.6 µM]
COc1ccc(OC2OC(CO[C@@H]3O[C@@H](C)[C@H](O)[C@@H](O)[C@H]3O)C(O)C(O)C2O)cc1OC (some centres undefined),inactive,inactive,inactive,2.32 µM (active),inactive,inactive,–,–,–,–,–
CCC/C=C1\OC(=O)C2=C1CCC(O)C2O (centres undefined),inactive,inactive,inactive,inactive,inactive,inactive,–,–,–,–,–
C=C1CCC(OC(C)=O)C2(C)CC3OC(=O)C(C)=C3CC12 (centres undefined),inactive,inactive,inactive,inactive,inactive,inactive,–,–,–,–,–
